The sample as a whole holds a higher share of hits than the screen did.
Algae TAG accum = algal TAG accumulation induction | Chlamydomonas reinhardtii TAG, Nile Red fluorescence, 72 h | calls only at 10 µM (by protocol) | actives 0.84% (n = 44,000); call rule not given here;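 also: hits raise Nile Red signal meaning more stored TAG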
Large screens that a line does not name were inactive.

CCN(CC)C1CC(=O)N(c2cccc([N+](=O)[O-])c2)C1=O (stereo unspecified)	none
CNCC(=O)NC12CC3CC(CC(C3)C1)C2	none
CCC(C)c1ccccc1OCCCN1CCOCC1 (stereo unspecified)	Algae TAG accum active
Cc1c(NC(=O)CCCc2ccccc2)cccc1[N+](=O)[O-]	none
Cc1ccc(C)c(C(O)=C2C(=O)C(=O)N(CCCN3CCOCC3)C2c2cccnc2)c1 (stereo unspecified)	none
COc1ccccc1N1CCN(C2CCN(CCCc3ccccc3)CC2)CC1	none
Ic1ccc(OCCCn2ccnc2)cc1	none
O=C(Nc1sc2c(c1C(=O)N1CCOCC1)CCCCC2)c1cccs1	none
O=[N+]([O-])c1cccc(CN2CCN(C3CCCC3)CC2)c1	none
O=[N+]([O-])c1ccc(OCCCCN2CCOCC2)cc1	Algae TAG accum active
CC1CN(CC(O)COc2ccc(C(C)(C)C)cc2)CC(C)O1 (stereo unspecified)	Algae TAG accum active
CC(C)C(=O)Nc1cccc(NC(=O)c2cccc(COc3ccccc3)c2)c1	none
Cc1ccc(OCCCn2ccnc2)c([N+](=O)[O-])c1	none
Clc1cccc(CN2CCC(N3CCCCCC3)CC2)c1	none
COc1cc(C(=O)Nc2cccc(C(=O)c3ccc(C)c(C)c3)c2)cc(OC)c1OC	Algae TAG accum active
Cc1cc([N+](=O)[O-])ccc1NC(=O)c1cccc(Cl)c1	none
CC(NC(=O)c1ccccc1[N+](=O)[O-])C1CC2CCC1C2 (stereo unspecified)	none
CCCCOc1ccccc1NC(=O)CCCC	none
O=C(CCc1ccccc1)NC1CCCCC1	none
Cc1ccc(C(=O)Nc2nccs2)cc1Br	none
Cc1cccc(OCC(=O)Nc2cccc(C(=O)Nc3nccs3)c2)c1C	none
COc1c(Cl)cccc1NC(=O)c1cccs1	none
O=C(CN1C(=O)CCC1=O)Nc1ncc([N+](=O)[O-])s1	none
CCC(C)c1ccccc1OCCN1CCCC1 (stereo unspecified)	none
O=S(=O)(c1ccc(F)cc1)n1cccc1	Algae TAG accum active
O=C(O)C1CC=CCC1C(=O)Nc1ccc(F)cc1F (stereo unspecified)	Algae TAG accum active
CC(C)CN1CCC(C(=O)N2CCN(c3ccccc3F)CC2)CC1	none
COc1cc(C)ccc1OCCCOc1ccccc1[N+](=O)[O-]	none
CCCCSc1nnc(-c2ccc(NC(=O)c3ccccc3Cl)cc2)n1C	none
COCCCN1C(=O)C(=O)C(=C(O)c2ccc(OC)cc2)C1c1ccccc1F (stereo unspecified)	none
Cc1ccc(-c2nc3ccccc3o2)cc1NC(=O)c1cccc(Cl)c1Cl	none
NC(=O)c1cccc2c1-c1ccccc1C2	none
COc1cccc(N2CCN(C3CCCC(C)C3)CC2)c1 (stereo unspecified)	Algae TAG accum active
O=C(O)C1CC=CCC1C(=O)Nc1nnc(C2CC2)s1 (stereo unspecified)	none
COc1ccc(S(=O)(=O)N2CCN(Cc3ccc([N+](=O)[O-])cc3)CC2)cc1	none
Cc1ccc(OCCCCN2CCCC2)c(C)c1	Algae TAG accum active
O=[N+]([O-])c1ccc(CN2CCN(C3CCCCC3)CC2)cc1	none
COc1ccc(S(=O)(=O)N(CC(=O)Nc2ccccc2F)c2cc(C)cc(C)c2)cc1OC	none
O=C(O)c1cc(S(=O)(=O)Nc2ccccc2C(=O)O)ccc1Br	none
COc1ccccc1N1CCN(C2CCN(Cc3c[nH]c4ccccc34)CC2)CC1	none
Cc1ccccc1NC(=O)c1cc(S(=O)(=O)Nc2ccc(F)cc2)ccc1Cl	none
CCOc1ccccc1C(=O)NCCCCc1ccccc1	none
O=C(CN1CCCCCC1)Nc1cccc2c1OCO2	none
CCCC(=O)Nc1cccc(NC(=O)c2cccc(OCC)c2)c1	none
Cc1ccc(OCC(=O)Nc2ccc(C(=O)Nc3nccs3)cc2)cc1C	none
O=[N+]([O-])c1ccc(OCCCN2CCCC2)cc1	none
CCOc1cc(CN2CCN(c3ccccc3OC)CC2)ccc1OC	none
O=C1c2ccc(Oc3ccc4c(c3)C(=O)N(c3nccs3)C4=O)cc2C(=O)N1c1nccs1	none
CCOc1ccc(NC(=O)c2ccc(C)cc2Cl)cc1	none
Cc1ccc(OCCCCn2ccnc2)c(Br)c1	none
CCc1cccc(OCC(=O)Nc2cc(OC)c(OC)cc2C(=O)O)c1	Algae TAG accum active
C(#CC1CC1)CN1CCOCC1	none
Nc1nc(Cc2ccc([N+](=O)[O-])cc2)ns1	none
O=C(c1ccc(F)cc1)N1CCCCCC1	none
C=CCNCC(=O)NC12CC3CC(CC(C3)C1)C2	Algae TAG accum active
Cc1cc(NC(=O)CC23CC4CC(CC(C4)C2)C3)no1	none
Cc1ccc(OCCCCN2CCCCC2)cc1	none
O=C(c1ccccc1)c1ccc(OCCCCn2ccnc2)cc1	Algae TAG accum active
Cc1ccc(NC(=O)Cc2ccc(Cl)cc2)c(Br)c1	none
Cc1ccc(S(=O)(=O)c2ccc(-c3ccc([N+](=O)[O-])cc3)cc2)cc1	Algae TAG accum active
Cc1ccc(OCCCCN2CCOCC2)c(C)c1	none
Cc1cc(C)c(S(=O)(=O)N2CCN(C)CC2)cc1C	none
O=C(CCN1CCOCC1)NC12CC3CC(CC(C3)C1)C2	none
Cc1ccc2nc(NC(=O)NC3CCCCC3)sc2c1	none
CC(C(=O)NCc1cccnc1)N(c1ccccc1)S(C)(=O)=O (stereo unspecified)	none
COc1cccc(NC2=C(N(C)C)C(=O)c3ccccc3C2=O)c1	Algae TAG accum active
Cc1ccc(CN2CCC(C(=O)N3CCN(c4ccccc4F)CC3)CC2)cc1	none
Cc1c(NC(=O)c2c(F)c(F)c(F)c(F)c2F)c(=O)n(-c2ccccc2)n1C	Algae TAG accum active
COc1cc([N+](=O)[O-])ccc1NC(=O)c1ccccc1F	none
O=C(NC1CCN(Cc2ccccc2)CC1)c1ccccc1Br	none
CCOC(=O)N1CCN(CC(O)COc2ccc(C(C)(C)C)cc2)CC1 (stereo unspecified)	none
O=[N+]([O-])c1ccc(C(O)CN2CCN(Cc3ccccc3)CC2)cc1 (stereo unspecified)	Algae TAG accum active
CCc1ccc(CN2CCCC(CO)C2)cc1 (stereo unspecified)	none
COc1ccc(CN2CCN(Cc3cccc([N+](=O)[O-])c3)CC2)cc1	none
Cc1sc2ncnc(SCC(=O)Nc3ccccc3)c2c1C	none
Cc1ccc(N(CC(=O)Nc2ccc(C(N)=O)cc2)S(C)(=O)=O)cc1Cl	none
Cc1nn(-c2ccc(S(N)(=O)=O)cc2)c(C)c1-c1ccc(Cl)c(Cl)c1	none
Cc1ccc(OCC(=O)N2CCCc3ccccc32)cc1C	none
O=[N+]([O-])c1ccc(OCC(O)CN(C2CCCCC2)C2CCCCC2)cc1 (stereo unspecified)	none
O=[N+]([O-])c1ccc(CN2CCCCCC2)cc1	none
O=C1CC(NCCC2=CCCCC2)C(=O)N1c1ccc(F)cc1 (stereo unspecified)	none
CC(=O)Nc1ccc(S(=O)(=O)N2CCN(C3CCC(c4ccccc4)CC3)CC2)cc1 (stereo unspecified)	none
CC(C)(C)c1ccc(OCCCCN2CCOCC2)cc1	Algae TAG accum active
Cc1ccccc1OCCCCN1CCCCC1	none
CCC(C)c1ccccc1OCCCCN1CCCC1 (stereo unspecified)	Algae TAG accum active
Cc1c(C(=O)Nc2ccc(F)c(Cl)c2)cccc1[N+](=O)[O-]	none
O=C(Nc1ccc(S(=O)(=O)N2CCCC2)cc1)c1ccc(Cl)cc1Cl	Algae TAG accum active
NC(=O)C1CCN(C2CC(=O)N(c3ccc(F)cc3)C2=O)CC1 (stereo unspecified)	none
O=[N+]([O-])c1ccc(CN2CCN(C3CCCC3)CC2)cc1	Algae TAG accum active
COc1ccc(N2CCN(C(=O)c3ccc(CN4CCc5ccccc5C4)cc3)CC2)cc1	none
CCCCN(C)C1CCN(Cc2ccccc2)CC1	none
